# Experimental data reported in the supplement of paper PMC9794691.
# How the values were obtained:
# Test in all cases: area under confluence curve of osimertinib + compound combination regimen (DTP regrowth); compare to osimertinib-only DTP control AUC of the same experiment (AUC (confluence x time, arbitrary))
# H1975 = test system: H1975
# How it was run: (§1)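 The area under the IncuCyte confluence–time curve, calculated in Prism and taken as the median of triplicates where available, is the value reported. It was measured in EGFR-mutant NSCLC lines that received the EGFR inhibitor either alone, followed by a test compound, or together with a fixed-dose test compound until the persister stage (10–21 days) and then drug-free medium. Medium was refreshed every 3–4 days until the inhibitor-only wells were confluent again.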
# HCC2279 = test system: HCC2279
# How it was run: as §1
# HCC2935 = test system: HCC2935
# How it was run: as §1
# HCC4006 = test system: HCC4006
# How it was run: as §1
# HCC827 = test system: HCC827
# How it was run: as §1
# II-18 = test system: II-18
# How it was run: as §1
# PC9 = test system: PC9
# How it was run: as §1
smiles,measurement,setting,value
CN(C)CCCOc1ccc(-c2ccc3ncc4c(c3c2)n(C2CCOCC2)c(=O)n4C)cn1 + C=CC(=O)Nc1cc(Nc2nccc(-c3cn(C)c4ccccc34)n2)c(OC)cc1N(C)CCN(C)C [osimertinib],area under confluence curve,"H1975; test compound dose 300 nM, dosing schedule: sequential, osimertinib-only DTP control AUC in same experiment: 19301, DMSO control AUC in same experiment: 26223",3330
same,area under confluence curve,"H1975; test compound dose 300 nM, dosing schedule: upfront, osimertinib-only DTP control AUC in same experiment: 23997, DMSO control AUC in same experiment: 26223",18100
same,area under confluence curve,"HCC2279; test compound dose 300 nM, dosing schedule: sequential, osimertinib-only DTP control AUC in same experiment: 26096, DMSO control AUC in same experiment: 14404",24700
same,area under confluence curve,"HCC2279; test compound dose 300 nM, dosing schedule: upfront, osimertinib-only DTP control AUC in same experiment: 33120, DMSO control AUC in same experiment: 14404",33900
same,area under confluence curve,"HCC2935; test compound dose 300 nM, dosing schedule: sequential, osimertinib-only DTP control AUC in same experiment: 22314, DMSO control AUC in same experiment: 19215",22300
same,area under confluence curve,"HCC2935; test compound dose 300 nM, dosing schedule: upfront, osimertinib-only DTP control AUC in same experiment: 29846, DMSO control AUC in same experiment: 19215",30600
same,area under confluence curve,"HCC4006; test compound dose 300 nM, dosing schedule: sequential, osimertinib-only DTP control AUC in same experiment: 12791, DMSO control AUC in same experiment: 18415",12000
same,area under confluence curve,"HCC4006; test compound dose 300 nM, dosing schedule: upfront, osimertinib-only DTP control AUC in same experiment: 17269, DMSO control AUC in same experiment: 18415",16000
same,area under confluence curve,"HCC827; test compound dose 300 nM, dosing schedule: sequential, osimertinib-only DTP control AUC in same experiment: 15330, DMSO control AUC in same experiment: 21320",12300
same,area under confluence curve,"HCC827; test compound dose 300 nM, dosing schedule: upfront, osimertinib-only DTP control AUC in same experiment: 20798, DMSO control AUC in same experiment: 21320",17400
same,area under confluence curve,"II-18; test compound dose 300 nM, dosing schedule: sequential, osimertinib-only DTP control AUC in same experiment: 8624, DMSO control AUC in same experiment: 11834",9720
same,area under confluence curve,"II-18; test compound dose 300 nM, dosing schedule: upfront, osimertinib-only DTP control AUC in same experiment: 10856, DMSO control AUC in same experiment: 11834",10600
CN1CCN(c2nc(C3=C(c4c[nH]c5ccccc45)C(=O)NC3=O)c3ccccc3n2)CC1 [Sotrastaurin] + C=CC(=O)Nc1cc(Nc2nccc(-c3cn(C)c4ccccc34)n2)c(OC)cc1N(C)CCN(C)C [osimertinib],area under confluence curve,"PC9; test compound dose 1000 nM, dosing schedule: sequential, osimertinib-only DTP control AUC in same experiment: 10175, DMSO control AUC in same experiment: 27958",9060
same,area under confluence curve,"PC9; test compound dose 1000 nM, dosing schedule: upfront, osimertinib-only DTP control AUC in same experiment: 16134, DMSO control AUC in same experiment: 27958",10800
CCn1cc(-c2cccc(C(F)(F)F)c2)c2sc(C(=N)NC3CCS(=O)(=O)CC3)cc2c1=O + C=CC(=O)Nc1cc(Nc2nccc(-c3cn(C)c4ccccc34)n2)c(OC)cc1N(C)CCN(C)C [osimertinib],area under confluence curve,"PC9; test compound dose 1000 nM, dosing schedule: sequential, osimertinib-only DTP control AUC in same experiment: 4730, DMSO control AUC in same experiment: 72888",4010
same,area under confluence curve,"PC9; test compound dose 1000 nM, dosing schedule: upfront, osimertinib-only DTP control AUC in same experiment: 8775, DMSO control AUC in same experiment: 72888",6420
CCN1CCN(Cc2ccc(Nc3ncc(F)c(-c4cc(F)c5nc(C)n(C(C)C)c5c4)n3)nc2)CC1 [Abemaciclib] + C=CC(=O)Nc1cc(Nc2nccc(-c3cn(C)c4ccccc34)n2)c(OC)cc1N(C)CCN(C)C [osimertinib],area under confluence curve,"H1975; test compound dose 100 nM, dosing schedule: sequential, osimertinib-only DTP control AUC in same experiment: 12533, DMSO control AUC in same experiment: 14522",8980
same,area under confluence curve,"H1975; test compound dose 100 nM, dosing schedule: upfront, osimertinib-only DTP control AUC in same experiment: 18969, DMSO control AUC in same experiment: 14522",5060
same,area under confluence curve,"HCC2279; test compound dose 100 nM, dosing schedule: sequential, osimertinib-only DTP control AUC in same experiment: 5698, DMSO control AUC in same experiment: 27284",4410
same,area under confluence curve,"HCC2279; test compound dose 100 nM, dosing schedule: upfront, osimertinib-only DTP control AUC in same experiment: 30623, DMSO control AUC in same experiment: 27284",12700
same,area under confluence curve,"HCC2935; test compound dose 100 nM, dosing schedule: sequential, osimertinib-only DTP control AUC in same experiment: 9121, DMSO control AUC in same experiment: 11459",4760
same,area under confluence curve,"HCC2935; test compound dose 100 nM, dosing schedule: upfront, osimertinib-only DTP control AUC in same experiment: 12748, DMSO control AUC in same experiment: 11459",9300
same,area under confluence curve,"HCC4006; test compound dose 100 nM, dosing schedule: sequential, osimertinib-only DTP control AUC in same experiment: 14882, DMSO control AUC in same experiment: 10921",8540
same,area under confluence curve,"HCC4006; test compound dose 100 nM, dosing schedule: upfront, osimertinib-only DTP control AUC in same experiment: 18913, DMSO control AUC in same experiment: 10921",4990
same,area under confluence curve,"HCC827; test compound dose 100 nM, dosing schedule: sequential, osimertinib-only DTP control AUC in same experiment: 18675, DMSO control AUC in same experiment: 48895",6450
same,area under confluence curve,"HCC827; test compound dose 100 nM, dosing schedule: upfront, osimertinib-only DTP control AUC in same experiment: 25542, DMSO control AUC in same experiment: 48895",7890
same,area under confluence curve,"II-18; test compound dose 100 nM, dosing schedule: sequential, osimertinib-only DTP control AUC in same experiment: 3520, DMSO control AUC in same experiment: 13556",1010
same,area under confluence curve,"II-18; test compound dose 100 nM, dosing schedule: upfront, osimertinib-only DTP control AUC in same experiment: 6532, DMSO control AUC in same experiment: 13556",2540
same,area under confluence curve,"PC9; test compound dose 100 nM, dosing schedule: sequential, osimertinib-only DTP control AUC in same experiment: 10725, DMSO control AUC in same experiment: 30578",2310
same,area under confluence curve,"PC9; test compound dose 100 nM, dosing schedule: sequential, osimertinib-only DTP control AUC in same experiment: 15163, DMSO control AUC in same experiment: 28684",7750
same,area under confluence curve,"PC9; test compound dose 100 nM, dosing schedule: sequential, osimertinib-only DTP control AUC in same experiment: 23366, DMSO control AUC in same experiment: 88996",7100
same,area under confluence curve,"PC9; test compound dose 100 nM, dosing schedule: upfront, osimertinib-only DTP control AUC in same experiment: 10245, DMSO control AUC in same experiment: 30578",6070
same,area under confluence curve,"PC9; test compound dose 100 nM, dosing schedule: upfront, osimertinib-only DTP control AUC in same experiment: 21337, DMSO control AUC in same experiment: 28684",15800
same,area under confluence curve,"PC9; test compound dose 100 nM, dosing schedule: upfront, osimertinib-only DTP control AUC in same experiment: 29852, DMSO control AUC in same experiment: 88996",6410
CCc1cc2c(cc1N1CCC(N3CCOCC3)CC1)C(C)(C)c1[nH]c3cc(C#N)ccc3c1C2=O [Alectinib] + C=CC(=O)Nc1cc(Nc2nccc(-c3cn(C)c4ccccc34)n2)c(OC)cc1N(C)CCN(C)C [osimertinib],area under confluence curve,"PC9; test compound dose 1000 nM, dosing schedule: sequential, osimertinib-only DTP control AUC in same experiment: 15001, DMSO control AUC in same experiment: 22064",12500
same,area under confluence curve,"PC9; test compound dose 1000 nM, dosing schedule: upfront, osimertinib-only DTP control AUC in same experiment: 24924, DMSO control AUC in same experiment: 22064",10800
C/C=C/Cn1cc(-c2cc(OC)c(C(=O)N3CCOCC3)cc2OC)c2cc(C)[nH]c2c1=O + C=CC(=O)Nc1cc(Nc2nccc(-c3cn(C)c4ccccc34)n2)c(OC)cc1N(C)CCN(C)C [osimertinib],area under confluence curve,"PC9; test compound dose 100 nM, dosing schedule: sequential, osimertinib-only DTP control AUC in same experiment: 12891, DMSO control AUC in same experiment: 44384",7150
same,area under confluence curve,"PC9; test compound dose 100 nM, dosing schedule: upfront, osimertinib-only DTP control AUC in same experiment: 16570, DMSO control AUC in same experiment: 44384",7750
NC(=O)Nc1cc(-c2cccc(F)c2)sc1C(=O)N[C@H]1CCCNC1 + C=CC(=O)Nc1cc(Nc2nccc(-c3cn(C)c4ccccc34)n2)c(OC)cc1N(C)CCN(C)C [osimertinib],area under confluence curve,"PC9; test compound dose 5 nM, dosing schedule: sequential, osimertinib-only DTP control AUC in same experiment: 7760, DMSO control AUC in same experiment: 29563",4940
same,area under confluence curve,"PC9; test compound dose 5 nM, dosing schedule: upfront, osimertinib-only DTP control AUC in same experiment: 11798, DMSO control AUC in same experiment: 29563",9410
O=C([C@@H](Cc1cccc(C(F)(F)F)c1)NS(=O)(=O)c1cc(F)c2c(c1)CCNC2)N1CCCC1 + C=CC(=O)Nc1cc(Nc2nccc(-c3cn(C)c4ccccc34)n2)c(OC)cc1N(C)CCN(C)C [osimertinib],area under confluence curve,"PC9; test compound dose 1000 nM, dosing schedule: sequential, osimertinib-only DTP control AUC in same experiment: 10968, DMSO control AUC in same experiment: 21594",10000
same,area under confluence curve,"PC9; test compound dose 1000 nM, dosing schedule: upfront, osimertinib-only DTP control AUC in same experiment: 17834, DMSO control AUC in same experiment: 21594",13600
